Screens: PubChem BioAssay, National Center for Advancing Translational Sciences (NCATS)
Hits are enriched below; roughly 7.8% of the tested compounds scored in any of these assays.
HCV inh – qHTS Assay for Inhibitors of Hepatitis C Virus (HCV); Potency, µM (top dose mostly 41.8 µM), hits mostly inhibitors; Huh7.5.1 HCVcc-Cre infection, luciferase reporter, 44 h; actives 3.4% (n = 340,000); active = well fitted inhibition curve with a large enough effect; inconclusive = small, poorly fitted or top-dose-only effect, or another doubt; inactive = no such curve, though single readings can be large or run the other way
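After 44 h co-culture of compound, cells and HCVcc-Cre (~0.5 moi), substrate is added for 15 min at room temperature and luciferase measured over 15 sec. Cells were seeded at 1,000/well and pre-cultured 4 h.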
Marburg entry inh – qHTS for inhibitors of binding or entry into cells for Marburg Virus; Marburg virus pseudotyped entry inhibition, cell reporter; actives 1.8% (n = 300,000); AID 540276, 2011; Potency, µM (titrated, usually from 37.8 µM), actives largely listed as inhibitors; calls by dose curve; tested in HEK293 cells
Vaccinia mCherry – qHTS for Stage-Specific Inhibitors of Vaccinia Orthopoxvirus: mCherry Reporter Primary qHTS; Potency, µM (top dose mostly 36.5 µM), most hits filed as inhibitors; actives 0.63% (n = 310,000); Vaccinia virus mCherry reporter infection, fluorescence; calls by dose curve; tested in A549 cells; also: nearly all actives have a fitted effect of over 35% in size
HCMV inh – qHTS Assay for inhibitors of the human cytomegalovirus (HCMV) | HFF cells, HCMV-luciferase reporter, 72 h; hits give low values | activity change, negative = inhibition, % at 57.5 µM | actives 4.5% (n = 410,000) | AID 1259415, 2018; in the data active = activity change below about -60%; inconclusive = no clear call, values can overlap the other calls; inactive = above about -39%
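Compounds were evaluated in HFFs infected with an HCMV luciferase reporter virus (MOI 1 PFU/cell). Luciferase in lysates collected 72 h post infection served as the replication measure.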
LASV entry inh – qHTS for Inhibitors of binding or entry into cells for Lassa Virus | Lassa virus pseudotype entry inhibition, cell reporter | Potency, µM (doses to about 37.9 µM), actives largely listed as inhibitors | actives 1.2% (n = 300,000); calls by dose curve; tested in HEK293 cells; also: nearly all actives have a fitted effect of over 50% in size
VACV Venus inh – qHTS for Stage-Specific Inhibitors of Vaccinia Orthopoxvirus: Venus Reporter Primary qHTS | Vaccinia virus Venus reporter expression, fluorescence | Potency, µM (doses to about 36.5 µM), actives largely listed as inhibitors | actives 0.46% (n = 330,000) | AID 720580, 2013; calls by dose curve; tested in A549 cells; also: nearly all actives have a fitted effect of over 30% in size
Numbers stand for hits; . = inactive; ? = inconclusive; / = no result shown; ! = repeats disagree; [ ] = another dose, or the depositor's remark.

SMILES | HCV inh | Marburg entry inh | Vaccinia mCherry | HCMV inh | LASV entry inh | VACV Venus inh
O=C(CSc1nc2ccccc2[nH]1)Nc1c(F)cccc1F | ? | . | . | -85 | ? | .
CCOc1ccc2oc(C(=O)NNC(=O)c3ccccc3O)c(C)c2c1 | . | . | ? | -72 | . | .
[O-][N+]12CCCc3cccc(c31)CCC2 | / | / | . | / | / | .
CC(C)(C)c1ccc(OCCSc2nc(-c3cccs3)nc3cc(=O)[nH]n23)cc1 | / | / | . | . | . | .
CN1CCN(c2ccccc2NC(=O)c2cccc([N+](=O)[O-])c2)CC1 | . | / | / | . | / | /
COc1ccccc1CNC(=O)CCCc1nnc2n(CC(C)C)c(=O)c3sccc3n12 | / | / | . | ? | . | .
NCC(=O)Nc1ccc(Cl)cc1C(=O)c1ccc[nH]1 | . | / | ? | -66 | / | .
CCS(=O)(=O)c1ccc(OC)c(N=Nc2ccc(O)c3ncccc23)c1 | ? | ? | ? | ? | ? | .
COc1ccc(C(CC(=O)N2CCCCC2)NC(=O)C(F)(F)F)cc1 (stereo not drawn) | . | . | . | . | . | .
C=C(C(C)=O)C(O)c1ccc(C(F)(F)F)cc1 (stereo not drawn) | / | . | / | / | / | /
OCC1(Cc2ccccc2)CCN(Cc2cnc(-c3ccc(Cl)cc3)nc2)CC1 | 10µM | ? | . | -66.7 | ? | .
CCOC(=O)N1CCC(NC(=O)c2ccc3c(Cl)c4c(nc3c2)CCCC4)CC1 | ? | ? | ? | . | ? | ?
COc1ccccc1CNC(=O)c1ccc(-c2nc(CN3CCc4ccccc43)c(C)o2)cc1 | / | / | ? | . | . | .
COc1ccc(-c2nc(CNS(=O)(=O)c3cccc(F)c3)cs2)cc1 | / | . | . | ? | . | .
CCc1cccc(CC)c1NC(=S)NCCc1c(C)[nH]c2ccc(C)cc12 | 22µM | ? | 10µM | -93 | ? | 16µM
O=C(C[n+]1cccc2cccc(O)c21)c1ccc(Br)cc1 | / | / | . | / | / | .
COc1cc2c3cc1Oc1cc(ccc1O)C[C@@H]1c4c(cc(OC)c(O)c4Oc4ccc(cc4)C[C@H]3N(C)CC2)CCN1C | 7.9µM! | 1.8µM | . | . | ? | .
CC(=O)n1c2ccccc2c2c1c1ccccc1n2C | 2.24µM | . | / | . | . | .
Clc1ccc(-c2csc(=Nc3ccccc3)n2Cc2ccc3c(c2)OCO3)cc1 | / | ? | . | . | . | .
CN(C)c1ccc(/C=c2\[nH]c(=O)/c(=C\c3ccc(N(C)C)cc3)[nH]c2=O)cc1 | / | / | . | / | / | .
COc1ccc(-c2nn(-c3ccccc3)cc2C(=O)Nc2nccs2)cc1 | ? | ? | / | . | . | ?
COc1cccc(N2CCN(C(=O)CCc3c(C)nc4c(c3C)c(=O)n(C)c(=O)n4C)CC2)c1 | / | . | . | . | . | .
Cc1ccc(OCC(=O)Nc2nnc(SCc3cc(=O)c4ccccc4[nH]3)s2)cc1C | / | / | . | . | . | .
COc1ccc(O)c2c(=O)c3c(OC)cc4c(c3oc12)C1C=COC1O4 (stereo not drawn) | / | / | . | -62 | / | /
O=C(N1CCC[C@@H]1c1noc2ccccc12)C(F)(F)F | / | / | / | . | / | /
SMILES | HCV inh | Marburg entry inh | Vaccinia mCherry | HCMV inh | LASV entry inh | VACV Venus inh
CN(/N=C/c1ccc([N+](=O)[O-])o1)c1ccccc1 | . | . | . | -78 | . | .
CCS(=O)(=O)Nc1cc(C(=O)N[C@H]2CCCCNC2=O)c2c(c1)nc(-c1ccccc1)n2C | / | / | . | / | / | .
O=C(Nc1ccc2oc(-c3ccccc3)nc2c1)c1cc(-n2cnnc2)ccc1Cl | ? | . | / | . | ? | /
CC1=C(C(=O)OCc2ccc3nsnc3c2)N2C(=O)[C@@H](NC(=O)OCc3ccc4nsnc4c3)[C@H]2SC1 | / | / | . | / | / | .
NC(N)=NC(N)=Nc1cccc2ccccc12 | . | . | .[7.34 µM] | . | . | .[7.34 µM]
CCOC(=O)C1CCN(C(=O)c2nn(-c3ccc(OC)cc3)c(=O)c3c2c2ccccc2n3C)CC1 | / | . | . | . | . | .
NS(=O)(=O)c1ccc(N=Nc2c(O)[nH]c3ccc(Cl)cc23)cc1 | / | / | / | / | 2.81µM | /
Cc1cc(C)cc(N(CC(=O)NCc2ccc3c(c2)OCO3)C(=O)CCC(=O)Nc2ccccn2)c1 | . | ? | / | . | 10µM | .
c1cncc(CNc2nc(-c3cccnc3)nc3ccccc23)c1 | 22.4µM | . | . | . | ? | .
COC(=O)c1ccc(C(=O)OC)c(NC(=O)CN2CCN(c3ccc(OC)cc3)CC2)c1 | . | . | . | . | . | .
CC(=O)c1cccc(NC(=O)c2noc3c2CSc2ccccc2-3)c1 | / | . | ? | . | . | ?
c1ccc(-c2sc3ccccc3c2-c2ccc(OCCN3CCCCC3)cc2)cc1 | . | / | . | -64 | / | .
Cc1ccc(CNC(=O)c2ccc3c(=O)n(-c4ccccc4)c(=O)[nH]c3c2)cc1 | / | . | . | . | . | .
Cn1c(SCc2ccccc2)nnc1-c1cnccn1 | . | ? | / | -61 | . | /
O=C(Cn1c(=O)oc2cc(S(=O)(=O)N3CCCC3)ccc21)NCc1ccc(Cl)cc1 | / | ? | . | . | . | .
COC(=O)c1c(NC(=O)C(C)(C)C)sc2c1C(C(=O)OC)CC2 (stereo not drawn) | ? | . | . | . | . | .
CC(C)Oc1ccc(Br)cc1/C=N\NC(N)=S | ? | ? | 5.6µM | ? | ? | 7.9µM
Cc1ccc(CNC(=O)c2ccc3c(c2)nc(C)n3-c2cccc(F)c2)cc1 | / | / | . | -77 | . | .
Cc1ccc(-n2nc(CO)c(C(=O)NCc3cccnc3)n2)cc1 | / | ? | . | . | . | .
CC(C)C1CC(CCNCc2ccc3c(c2)OCO3)(c2ccccc2)CCO1 (stereo not drawn) | . | 10µM | . | . | ? | .
O=C(NNc1nc2c(F)cccc2s1)c1ccccc1 | . | / | / | . | / | /
Cc1ccc2nc(SCC3CCCCO3)[nH]c2c1 (stereo not drawn) | . | 2.8µM | . | . | ? | .
COc1ccc(NC(=O)Nc2cn(CC(C)C)c(=O)c3ccccc23)c(OC)c1 | / | / | . | -104 | . | .
CCOc1cc(/C=C/c2nc3ccccc3c(=O)[nH]2)ccc1O | . | / | / | . | / | /
Cc1ccc(CNC(=O)c2ccc3c(O)c(S(=O)(=O)c4ccccc4)c(=O)[nH]c3c2)cc1 | / | / | . | . | . | .
COc1ccccc1C(=O)Nc1ccc(N2CCCCC2)cc1 | . | 7.9µM | . | . | ? | .
O=C(O)c1ccc(CN2CCCCC2)o1 | . | . | . | -68 | . | .
CCOc1ccc(C(=O)CSc2nnc3cc(C)c4ccccc4n23)cc1 | / | . | . | . | . | .
